Results reported in the antibiotic and cytotoxicity screens of Wong et al. (2023).
Screen size: about 39,000 compounds; about 3,300 (8.5%) were called active. This excerpt belongs to a sample that is enriched for actives.

test system: HepG2; test: cytotoxicity call (relative viability < 0.9); details: 10 µM

**Q.** `CN(C)CCCCCCNC(=O)[C@H]1C[C@H]2C(=O)NCC(=O)N2[C@H]1c1cccc(OCCO)c1` was tested. Which cytotoxicity call did it give?
**A.** inactive

**Q.** Which cytotoxicity call does the source give for `OCc1cn(-c2ccccc2)nn1` here?
**A.** inactive

**Q.** For `C[C@H]1CN([C@@H](C)CO)C(=O)CCCn2cc(nn2)CO[C@@H]1CN(C)C(=O)Nc1ccc(C(F)(F)F)cc1`, which cytotoxicity call is on record?
**A.** inactive

**Q.** `C[C@@H]1CN([C@H](C)CO)C(=O)c2cc(-c3cccnc3)cnc2O[C@@H]1CN(C)C(=O)Nc1ccc2c(c1)OCO2` was tested. Which cytotoxicity call did it give?
**A.** inactive

**Q.** How did the cytotoxicity call turn out when `Cn1c(=O)c2c(nc(N3CCCCC3)n2CCN)n(C)c1=O` was run?
**A.** inactive

**Q.** For `Cc1ccc(S(=O)(=O)N[C@@H](Cc2ccccc2)C(=O)NCCn2cc(-c3ccc(C(=O)NO)s3)nn2)cc1`, which cytotoxicity call is on record?
**A.** inactive

**Q.** How did the cytotoxicity call turn out when `COc1ccc(CN(C)C[C@@H]2OCCCC[C@@H](C)Oc3ccc(NC(=O)CCC(F)(F)F)cc3C(=O)N([C@@H](C)CO)C[C@@H]2C)cc1` was run?
**A.** inactive

**Q.** For `COC12C(COC(N)=O)C3=C(C(=O)C(C)=C(N)C3=O)N1CC1NC12` (stereo not given), which cytotoxicity call is on record?
**A.** active

**Q.** For `C[C@@H]1CN([C@@H](C)CO)C(=O)c2cc(NC(=O)Nc3ccccc3)ccc2O[C@@H](C)C/C=C\CO[C@H]1CN(C)S(=O)(=O)c1ccc(F)cc1`, which cytotoxicity call is on record?
**A.** inactive

**Q.** For `C=C1[C@@H]2[C@H]3OC(=O)[C@@H](C)[C@@H]3[C@@H](O[C@@H]3O[C@H](CO)[C@@H](O)[C@H](O)[C@H]3O)CC(=C)[C@@H]2C[C@@H]1O`, which cytotoxicity call is on record?
**A.** inactive

**Q.** `C=C[C@](C)(O)CC/C=C(\C)C(=O)O[C@@H]1[C@@H](O[C@@](C)(C=C)CC/C=C(\C)C(=O)O[C@H]2C[C@@]3(C(=O)O[C@H]4OC[C@@H](O[C@H]5O[C@@H](CO)[C@@H](O)[C@@H](O[C@H]6O[C@@H](CO)[C@@H](O[C@H]7O[C@@H](CO)[C@@H](O)[C@@H](O)[C@@H]7O)[C@@H](O)[C@@H]6O)[C@@H]5O)[C@@H](O)[C@@H]4O)[C@@H](O)C[C@@]4(C)C(=CC[C@H]5[C@@]6(C)CC[C@@H](O[C@H]7O[C@@H](CO)[C@@H](O[C@H]8O[C@@H](CO)[C@@H](O)[C@@H](O[C@H]9OC[C@@H](O)[C@@H](O)[C@@H]9O)[C@@H]8O)[C@@H](O)[C@@H]7O)C(C)(C)[C@@H]6CC[C@@]54C)[C@@H]3CC2(C)C)OC[C@@H](O)[C@H]1O` was tested. Which cytotoxicity call did it give?
**A.** active

**Q.** For `C[C@@H]1CCCCO[C@H](CN(C)Cc2ccc(C(F)(F)F)cc2)[C@H](C)CN([C@@H](C)CO)C(=O)c2cc(NC(=O)Nc3ccccc3)ccc2O1`, which cytotoxicity call is on record?
**A.** active

**Q.** With `COc1ccc(S(=O)(=O)N(C)C[C@H]2Oc3cc(C#CC4CC4)ccc3S(=O)(=O)N([C@H](C)CO)C[C@@H]2C)cc1` as the molecule, how does the cytotoxicity call read?
**A.** inactive

**Q.** How did the cytotoxicity call turn out when `CC[C@@H](O)C[C@H]1CC[C@H]([C@@H](C)C(=O)O[C@@H](C)C[C@H]2CC[C@H]([C@@H](C)C(=O)O[C@@H](C)C[C@H]3CC[C@H]([C@@H](C)C(=O)O[C@@H](C)C[C@H]4CC[C@H]([C@@H](C)C(=O)O)O4)O3)O2)O1` was run?
**A.** active

**Q.** `CO[C@H]1C[C@@H]2CC[C@@H](C)[C@@](O)(O2)C(=O)C(=O)N2CCCC[C@H]2C(=O)O[C@H]([C@H](C)C[C@@H]2CC[C@@H](OCCO)[C@H](OC)C2)CC(=O)[C@H](C)/C=C(\C)[C@@H](O)[C@@H](OC)C(=O)[C@H](C)C[C@H](C)/C=C/C=C/C=C/1C` was tested. Which cytotoxicity call did it give?
**A.** inactive

**Q.** How did the cytotoxicity call turn out when `C[C@H]1CN([C@@H](C)CO)C(=O)c2cc(NC(=O)Cc3ccccc3)ccc2O[C@@H]1CN(C)Cc1ccc(Oc2ccccc2)cc1` was run?
**A.** active

**Q.** Which cytotoxicity call does the source give for `OC[C@H]1O[C@@H](O)[C@H](O)[C@@H](O)[C@H]1O` here?
**A.** inactive

**Q.** `C[C@H]1[C@H]([Si](C)(C)F)[C@@H](CCO)O[C@]12C(=O)N(Cc1cccc(N(C=O)c3ccccc3)c1)c1ccccc12` was tested. Which cytotoxicity call did it give?
**A.** inactive

**Q.** With `CC(=O)OC1CCC2(C)C(CCC3C4CC=C(C(C)=O)C4(C)CCC32)C1` (stereo not drawn) [3-beta-ACETOXYALLOPREG-16-EN-20-ONE ] as the molecule, how does the cytotoxicity call read?
**A.** inactive

**Q.** How did the cytotoxicity call turn out when `C[C@@H]1CN([C@@H](C)CO)C(=O)c2cc(NS(=O)(=O)c3cn(C)cn3)ccc2O[C@@H](C)CCCCO[C@H]1CN(C)S(=O)(=O)c1cn(C)cn1` was run?
**A.** inactive

**Q.** `COc1ccc2c(=O)ccoc2c1` was tested. Which cytotoxicity call did it give?
**A.** inactive

**Q.** Which cytotoxicity call does the source give for `Cc1ccc(S(=O)(=O)Nc2ccc3c(c2)CC(=O)N([C@@H](C)CO)C[C@@H](C)[C@@H](CN(C)S(=O)(=O)c2c(C)noc2C)O3)cc1` here?
**A.** inactive

**Q.** With `COc1cc2c(cc1OC)CN(C(=O)[C@H]1[C@@H]3C(=O)O[C@@H](c4ccccc4)[C@@H](c4ccccc4)N3[C@@H](c3ccc(OCCO)cc3)[C@]13C(=O)Nc1ccc(C#CC4(O)CCCCCC4)cc13)CC2` as the molecule, how does the cytotoxicity call read?
**A.** inactive

**Q.** With `C[C@H](CO)N1C[C@H](C)[C@@H](CN(C)Cc2ccc(Cl)c(Cl)c2)Oc2c(NC(=O)Nc3ccccc3)cccc2C1=O` as the molecule, how does the cytotoxicity call read?
**A.** inactive

**Q.** How did the cytotoxicity call turn out when `C[C@H]1CCCCO[C@H](CN(C)C(=O)Nc2ccc3c(c2)OCO3)[C@@H](C)CN([C@@H](C)CO)C(=O)c2cc(NC(=O)Nc3cccc4ccccc34)ccc2O1` was run?
**A.** inactive

**Q.** `C[C@@H]1CN([C@@H](C)CO)C(=O)c2cc(NS(=O)(=O)c3ccccc3)ccc2O[C@@H]1CN(C)Cc1ccc(Cl)c(Cl)c1` was tested. Which cytotoxicity call did it give?
**A.** active

**Q.** For `CC(=O)OC[C@@H](OC(C)=O)[C@H](OC(C)=O)[C@H](OC(C)=O)[C@H](OC(C)=O)[C@@H](COC(C)=O)OC(C)=O`, which cytotoxicity call is on record?
**A.** inactive

**Q.** `C[C@@H]1CN([C@@H](C)CO)C(=O)c2cc(NC(=O)Cc3ccccc3)ccc2O[C@@H](C)CCCCO[C@@H]1CN(C)C(=O)NC1CCCCC1` was tested. Which cytotoxicity call did it give?
**A.** inactive

**Q.** With `CCC(=C/[C@H](C)C/C=C/C(C)=C/[C@@H](C)C(=O)[C@@H](C)[C@H](O)[C@@H](C)C/C(C)=C/C(=O)O)/C=C/[C@@H]1OC(=O)C=C[C@@H]1C` as the molecule, how does the cytotoxicity call read?
**A.** active

**Q.** Which cytotoxicity call does the source give for `CC=C(C)C(=O)O[C@H]1[C@H](OC(C)=O)[C@]2(CO)[C@H](O)C[C@]3(C)C(=CC[C@@H]4[C@@]5(C)CC[C@H](O[C@@H]6O[C@H](C(=O)O)[C@@H](O[C@@H]7O[C@H](CO)[C@@H](O)[C@H](O)[C@H]7O)[C@H](O)[C@H]6O[C@@H]6O[C@H](CO)[C@@H](O)[C@H](O)[C@H]6O)[C@](C)(CO)[C@@H]5CC[C@]43C)[C@@H]2CC1(C)C` here?
**A.** active

**Q.** With `C[C@@H]1CN([C@@H](C)CO)C(=O)c2cc(NC(=O)CCC(F)(F)F)ccc2O[C@@H](C)CCCCO[C@H]1CN(C)C(=O)Nc1ccc(C(F)(F)F)cc1` as the molecule, how does the cytotoxicity call read?
**A.** inactive

**Q.** With `Cc1c(NC(C)C)c(=O)n(-c2ccccc2)n1C.Cl` as the molecule, how does the cytotoxicity call read?
**A.** inactive

**Q.** For `C[C@H](CO)N1C[C@H](C)[C@@H](CN(C)Cc2ccc(-c3ccccc3)cc2)Oc2ccc(NS(=O)(=O)c3ccccc3)cc2C1=O`, which cytotoxicity call is on record?
**A.** inactive

**Q.** `CCNC(=O)c1cc2c(c(-c3cccc(-c4cccc(F)c4)c3)n1)[C@@H](CCO)N([S@](=O)C(C)(C)C)C2` was tested. Which cytotoxicity call did it give?
**A.** inactive

**Q.** With `CN(C)CCCNC(=O)C[C@H]1CC[C@H]2[C@@H](COc3ccc(NC(=O)c4ccccc4F)cc3C(=O)N2C)O1` as the molecule, how does the cytotoxicity call read?
**A.** inactive

**Q.** How did the cytotoxicity call turn out when `CC(C)NC(=O)Nc1ccc2c(c1)C(=O)N([C@H](C)CO)C[C@H](C)[C@@H](CN(C)Cc1ccc(C(=O)O)cc1)O2` was run?
**A.** inactive

**Q.** For `C[C@@H]1CN([C@H](C)CO)C(=O)c2cccc(NS(=O)(=O)c3cn(C)cn3)c2O[C@@H]1CN(C)S(=O)(=O)c1ccc(F)cc1`, which cytotoxicity call is on record?
**A.** inactive

**Q.** Which cytotoxicity call does the source give for `C[C@H](CO)N1C[C@H](C)[C@@H](CN(C)S(=O)(=O)c2cccs2)Oc2c(NC(=O)CCCN(C)C)cccc2C1=O` here?
**A.** inactive

**Q.** Which cytotoxicity call does the source give for `COc1ccc(NC(=O)Nc2ccc3c(c2)C(=O)N([C@@H](C)CO)C[C@@H](C)[C@H](CN(C)S(=O)(=O)c2c(C)noc2C)OCCCC[C@@H](C)O3)cc1` here?
**A.** inactive

**Q.** How did the cytotoxicity call turn out when `C=CC(=O)Nc1ccccc1[C@@H](CCc1ccc(OC)c(OC)c1)OC(=O)[C@@H]1CCCCN1C(=O)C(=O)C(C)(C)CC` was run?
**A.** inactive
